Measurements as given in PubChem BioAssay (NCATS).
Records with an inconclusive call do not appear. Active and inactive are the calls of the source. Unless noted, calls come from the whole dose curve; as a rule, active = well fitted curve in the direction sought with a large enough effect; inconclusive = small, poorly fitted or top-dose-only effect, or another doubt; inactive = no such curve, though single readings can be large; an effect the other way counts as inactive or inconclusive.

Experiments:
[1] = target: Voltage-gated inwardly rectifying potassium channel KCNH2 (Homo sapiens) (UniProt Q12809); assay: qHTS Assay for Small Molecule Inhibitors of the Human hERG Channel Activity (AID 588834);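 note: top concentration of the series differs between compounds; lower thallium flux fluorescence means stronger hERG block; nearly all actives have a fitted effect of over 50% in size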
In short: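 Blockade is seen as reduced FluxOR thallium-flux fluorescence in U2OS cells expressing hERG from a BacMam construct, in Opti-MEM with 2% FCS. Concentration-response data fitted to the Hill equation for AC50.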

[2] = S16 Schwann cell viability assay (CellTiter-Glo assay) (AID 624031);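 note: cellular ATP luminescence as a viability measure; series mostly up to about 58 µM; nearly all actives have a fitted effect of over 70% in size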
In short: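 Native S16 Schwann cells (rat), serum-containing medium, overnight attachment then 24 h drug exposure at 37 °C/5% CO2. CellTiter-Glo ATP signal; normalized to cell-free and vehicle wells.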

[3] = S16 Schwann cell PMP22 intronic element firefly luciferase assay (AID 624032); note: series mostly up to about 58 µM; nearly all actives have a fitted effect of over 30% in size
In short: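 Rat S16 Schwann cells stably carrying firefly luciferase driven by a PMP22 intronic element, in 10% FBS, treated 24 h at 37 C. ONE-Glo luminescence normalized to PTC124 control and DMSO (0%); curves classed by r2, magnitude and activity.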

[4] = S16 Schwann cell PMP22 intronic element beta-lactamase assay (AID 624044; calls by dose curve; note: nearly all actives have a fitted effect of over 15% in size)
In short: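 Rat S16 Schwann cells with beta-Lac driven by a PMP22 intronic element, compound-treated 24 h at 37 °C. LiveBLAzer FRET B/G read: 460 nm normalized to potassium clavulanate vs DMSO; 535 nm FRET as viability; concentration-effect curves classified.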

[5] = target: Luciferin 4-monooxygenase (Photinus pyralis) (UniProt P08659); assay: Biochemical firefly luciferase enzyme assay for NPC (AID 624030);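 note: purified P. pyralis luciferase at 10 nM with luciferin and ATP substrate; series mostly up to about 59 µM; nearly all actives have a fitted effect of over 70% in size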
In short: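 Purified P. pyralis luciferase at 10 nM in 50 mM Tris Acetate (final), luminescence read within 5 minutes of enzyme addition to compounds. Activity normalised to PTC124 versus DMSO; concentration-response curves classed by r2, magnitude and activity.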

Measured: Potency

Sequence of Voltage-gated inwardly rectifying potassium channel KCNH2 (Homo sapiens) (Q12809 whole entry, looked up): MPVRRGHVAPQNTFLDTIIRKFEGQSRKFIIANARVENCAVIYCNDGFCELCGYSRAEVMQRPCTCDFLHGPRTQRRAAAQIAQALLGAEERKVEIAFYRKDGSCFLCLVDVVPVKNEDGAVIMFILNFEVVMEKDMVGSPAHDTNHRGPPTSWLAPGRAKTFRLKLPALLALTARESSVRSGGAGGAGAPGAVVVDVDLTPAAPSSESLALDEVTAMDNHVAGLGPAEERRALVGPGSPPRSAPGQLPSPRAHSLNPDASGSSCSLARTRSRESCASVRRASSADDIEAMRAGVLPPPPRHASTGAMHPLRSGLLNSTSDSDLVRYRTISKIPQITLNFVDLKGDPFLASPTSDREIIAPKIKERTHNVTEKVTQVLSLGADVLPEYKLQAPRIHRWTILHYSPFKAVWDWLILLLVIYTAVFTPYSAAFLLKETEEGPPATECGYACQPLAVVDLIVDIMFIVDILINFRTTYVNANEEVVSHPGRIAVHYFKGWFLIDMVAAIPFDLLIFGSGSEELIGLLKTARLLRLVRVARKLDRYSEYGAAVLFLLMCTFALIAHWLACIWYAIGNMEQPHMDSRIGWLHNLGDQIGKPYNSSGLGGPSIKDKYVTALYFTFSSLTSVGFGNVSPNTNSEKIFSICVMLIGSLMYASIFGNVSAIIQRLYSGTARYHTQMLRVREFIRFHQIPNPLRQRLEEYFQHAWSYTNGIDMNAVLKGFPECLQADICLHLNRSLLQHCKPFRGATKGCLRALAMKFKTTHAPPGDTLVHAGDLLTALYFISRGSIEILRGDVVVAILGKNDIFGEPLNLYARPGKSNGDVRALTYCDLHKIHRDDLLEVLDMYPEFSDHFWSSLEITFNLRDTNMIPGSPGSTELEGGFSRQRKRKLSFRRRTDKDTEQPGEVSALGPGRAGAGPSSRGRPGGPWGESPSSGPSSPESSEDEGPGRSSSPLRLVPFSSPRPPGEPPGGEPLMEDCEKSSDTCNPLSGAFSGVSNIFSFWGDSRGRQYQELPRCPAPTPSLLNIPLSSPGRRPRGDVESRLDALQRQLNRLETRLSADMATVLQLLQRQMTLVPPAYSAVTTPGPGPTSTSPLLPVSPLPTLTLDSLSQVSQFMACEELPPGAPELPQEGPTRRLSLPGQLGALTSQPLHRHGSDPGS
Sequence of Luciferin 4-monooxygenase (Photinus pyralis) (P08659 whole entry, looked up): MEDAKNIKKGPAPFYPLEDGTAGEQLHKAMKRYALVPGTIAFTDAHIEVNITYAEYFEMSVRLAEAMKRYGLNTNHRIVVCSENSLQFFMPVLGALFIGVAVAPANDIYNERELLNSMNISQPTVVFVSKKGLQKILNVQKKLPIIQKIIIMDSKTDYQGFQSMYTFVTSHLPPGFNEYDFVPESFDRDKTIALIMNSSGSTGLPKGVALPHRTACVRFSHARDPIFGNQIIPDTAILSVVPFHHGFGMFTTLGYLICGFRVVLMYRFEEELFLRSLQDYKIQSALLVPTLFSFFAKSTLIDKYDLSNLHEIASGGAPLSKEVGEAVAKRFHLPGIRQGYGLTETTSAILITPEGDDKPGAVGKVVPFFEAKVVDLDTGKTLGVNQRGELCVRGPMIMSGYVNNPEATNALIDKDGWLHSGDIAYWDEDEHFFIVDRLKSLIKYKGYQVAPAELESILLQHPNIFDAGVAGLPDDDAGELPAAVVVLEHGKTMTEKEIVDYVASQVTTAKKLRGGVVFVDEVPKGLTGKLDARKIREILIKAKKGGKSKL

O=C(NC(=O)c1c(F)cccc1F)Nc1ccc(Cl)c(Oc2ncc(C(F)(F)F)cc2Cl)c1
inactive: [1] | [2] | [3] | [4]

COC([CH2][Hg])CNC(=O)c1ccccc1OCC(=O)O (configuration not stated)
inactive: [1] | [2]

CCC(=O)O[C@@](Cc1ccccc1)(c1ccccc1)[C@@H](C)CN(C)C
inactive: [1] | [2] | [4]

O=C(CCl)c1ccc(Oc2ccc(C(=O)CCl)cc2)cc1
inactive: [1] | [2] | [3] | [4]

O[C@H]1[C@H]2[C@H](O)CCCN2C[C@H]1O
inactive: [1] | [5] | [2] | [4]
